# Reference: PubChem BioAssay (NCI)
# The panel holds about 79,000 compounds, 15% with a hit somewhere; the sample as a whole holds those more often. Values without a mark were called inactive. The source made the active and inactive calls. Rule as the data show it: active = growth inhibition above about 70%; inactive = the rest.
# What was measured:
# [1] = NCI Yeast Anticancer Drug Screen. Data for the rad52 strain (AID 147);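 also: 0% = growth of vehicle-treated control cultures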; settings: S. cerevisiae rad52 mutant growth inhibition, active compounds read high
# Method in brief: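 Yeast strain carrying a DNA damage repair alteration was exposed to test compounds. Growth inhibition was measured relative to vehicle-treated controls.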
# [2] = NCI Yeast Anticancer Drug Screen. Data for the wt1 strain (AID 149);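 also: 0% = growth of vehicle-treated wt1 cultures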; settings: S. cerevisiae wt1 strain (SPY 50644) growth inhibition, active compounds read high
# Method in brief: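 Measured: growth of wt1 yeast under compound versus vehicle treatment, reported as inhibition.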
# [3] = NCI Yeast Anticancer Drug Screen. Data for the rad50EPP+ strain (AID 151);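 also: 0% = growth of vehicle-treated control cultures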; settings: S. cerevisiae rad50 mutant strain, active compounds read high
# Method in brief: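 Yeast strain carrying rad50 alteration (rad50EPP+) exposed to compounds; growth inhibition measured relative to vehicle-treated controls.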
# [4] = NCI Yeast Anticancer Drug Screen. Data for the mgt1 strain (AID 153); settings: S. cerevisiae mgt1 mutant growth inhibition, active compounds read high
# Method in brief: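 Yeast mgt1 strain (DNA repair/cell-cycle alteration panel) exposed to compounds; growth inhibition measured relative to vehicle-treated controls.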
# [5] = NCI Yeast Anticancer Drug Screen. Data for the rad50 strain (AID 155);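 also: 0% = growth of vehicle-only cultures of the same strain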; settings: S. cerevisiae rad50 strain growth inhibition, active compounds read high
# Method in brief: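 Growth of the mutant yeast was measured after compound exposure and referenced to vehicle-treated cultures.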
# [6] = NCI Yeast Anticancer Drug Screen. Data for the mec2-1 strain (AID 157); settings: S. cerevisiae mec2-1 strain, active compounds read high
# Method in brief: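 mec2-1 yeast strain, carrying an alteration in DNA damage repair or cell cycle control, was exposed to compounds; growth inhibition was measured relative to vehicle-treated controls.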
# [7] = NCI Yeast Anticancer Drug Screen. Data for the rad14 strain (AID 159);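 also: 0% = growth of vehicle-treated control cultures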; settings: S. cerevisiae rad14 strain growth inhibition, active compounds read high
# Method in brief: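 Here, inhibition of yeast growth was measured after compound exposure, using a strain with a genetic defect in DNA damage repair and vehicle-treated cultures as the reference.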
# [8] = NCI Yeast Anticancer Drug Screen. Data for the sgs1 mgt1 strain (AID 161);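 also: 0% = growth of cultures given vehicle only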; settings: S. cerevisiae sgs1 mgt1 strain, active compounds read high
# Method in brief: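 Growth of a repair-deficient yeast mutant was monitored after compound treatment and expressed as inhibition relative to vehicle-treated cultures.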
# [9] = NCI Yeast Anticancer Drug Screen. Data for the CLN2oe strain (AID 163);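 also: 0% = growth of vehicle-only control cultures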; settings: S. cerevisiae CLN2oe strain, active compounds read high
# Method in brief: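 Yeast cells carrying a defined cell-cycle control alteration were exposed to test compounds. Growth inhibition was scored against vehicle-treated control cultures.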
# [10] = NCI Yeast Anticancer Drug Screen. Data for the cln2 rad14 strain (AID 165);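 also: 0% = growth equal to vehicle treated cultures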; settings: S. cerevisiae cln2 rad14 strain, active compounds read high
# Method in brief: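 Yeast carrying cln2 and rad14 alterations (cell cycle control and DNA damage repair) were exposed to compounds. Growth inhibition was measured against vehicle-treated controls.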
# [11] = NCI Yeast Anticancer Drug Screen. Data for the bub3 strain (AID 167); settings: S. cerevisiae bub3 mutant strain, active compounds read high
# Method in brief: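 Whole-cell yeast assay. The mutant strain was incubated with compounds, and growth inhibition was determined by comparison with vehicle-treated cells.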
# [12] = NCI Yeast Anticancer Drug Screen. Data for the wt2 strain (AID 169);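 also: 0% = growth of vehicle-treated yeast cultures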; settings: S. cerevisiae wt2 strain growth inhibition, active compounds read high
# Method in brief: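 Yeast cells were exposed to test compounds, and growth inhibition was measured relative to vehicle-treated controls.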
# [13] = NCI Yeast Anticancer Drug Screen. Data for the mlh1 strain (AID 171);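 also: 0% = growth of vehicle-treated control cultures of the same strain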; settings: S. cerevisiae mlh1 strain growth inhibition, active compounds read high
# Method in brief: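 Yeast carrying a defined genetic alteration in DNA damage repair or cell cycle control were exposed to test compounds. Growth inhibition was measured relative to vehicle-treated controls.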
# [14] = NCI Yeast Anticancer Drug Screen. Data for the sgs1 strain (AID 173);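 also: 0% = growth of vehicle-only control cultures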; settings: S. cerevisiae sgs1 mutant, active compounds read high
# Method in brief: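 Yeast mutant strains carrying defined defects in DNA damage repair or cell cycle control were exposed to test compounds. Growth inhibition was scored against vehicle-treated controls.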
# [15] = NCI Yeast Anticancer Drug Screen. Data for the mlh1 rad18 strain (AID 175); settings: S. cerevisiae mlh1 rad18 strain growth inhibition, active compounds read high
# Method in brief: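 Growth inhibition of the yeast strain was measured after compound exposure and expressed relative to vehicle-treated controls. The strain carries defined defects in DNA damage repair.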
# [16] = NCI Yeast Anticancer Drug Screen. Data for the rad18 strain (AID 177); settings: S. cerevisiae rad18 mutant growth inhibition, active compounds read high
# Method in brief: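 Yeast carrying a defined DNA damage repair alteration were exposed to compounds. Growth inhibition was expressed relative to vehicle-treated controls.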
# [17] = at 5.0 µM (retest, dose inferred, filed as 0.5)
# [18] = at 50.0 µM (retest, dose inferred, filed as 5.0)
smiles,measurement,setting,value
COc1cc(C2c3cc4c(cc3OC(Nc3ccccc3)C2C)OCO4)cc(OC)c1O (stereo unspecified),growth inhibition,[1]; at 1.2 µM,1%
same,growth inhibition,[1]; at 3.7 µM,2%
same,growth inhibition,[1]; at 11.0 µM,0%
same,growth inhibition,[1]; at 33.0 µM,2%
same,growth inhibition,[1]; at 100.0 µM,86% (active)
same,growth inhibition,[2]; at 1.2 µM,1%
same,growth inhibition,[2]; at 3.7 µM,-1%
same,growth inhibition,[2]; at 11.0 µM,2%
same,growth inhibition,[2]; at 33.0 µM,0%
same,growth inhibition,[2]; at 100.0 µM,30%
same,growth inhibition,[3]; at 1.2 µM,-1%
same,growth inhibition,[3]; at 3.7 µM,-3%
same,growth inhibition,[3]; at 11.0 µM,1%
same,growth inhibition,[3]; at 33.0 µM,1%
same,growth inhibition,[3]; at 100.0 µM,0%
same,growth inhibition,[4]; at 1.2 µM,-1%
same,growth inhibition,[4]; at 3.7 µM,-3%
same,growth inhibition,[4]; at 11.0 µM,-3%
same,growth inhibition,[4]; at 33.0 µM,15%
same,growth inhibition,[4]; at 100.0 µM,38%
same,growth inhibition,[5]; at 1.2 µM,2%
same,growth inhibition,[5]; at 3.7 µM,2%
same,growth inhibition,[5]; [17],-3%
same,growth inhibition,[5]; at 11.0 µM,2%
same,growth inhibition,[5]; at 33.0 µM,2%
same,growth inhibition,[5]; [18],64%
same,growth inhibition,[5]; at 50.0 µM,77% (active)
same,growth inhibition,[5]; at 100.0 µM,86% (active)
same,growth inhibition,[6]; at 1.2 µM,0%
same,growth inhibition,[6]; at 3.7 µM,1%
same,growth inhibition,[6]; [17],-5%
same,growth inhibition,[6]; at 11.0 µM,1%
same,growth inhibition,[6]; at 33.0 µM,1%
same,growth inhibition,[6]; [18],78% (active)
same,growth inhibition,[6]; at 50.0 µM,36.1%
same,growth inhibition,[6]; at 100.0 µM,67%
same,growth inhibition,[7]; at 1.2 µM,1%
same,growth inhibition,[7]; at 3.7 µM,1%
same,growth inhibition,[7]; at 11.0 µM,4%
same,growth inhibition,[7]; at 33.0 µM,5%
same,growth inhibition,[7]; at 100.0 µM,51%
same,growth inhibition,[8]; [17],-3%
same,growth inhibition,[8]; [18],6%
same,growth inhibition,[8]; at 50.0 µM,58.7%
same,growth inhibition,[9]; at 1.2 µM,1%
same,growth inhibition,[9]; at 3.7 µM,0%
same,growth inhibition,[9]; at 11.0 µM,1%
same,growth inhibition,[9]; at 33.0 µM,0%
same,growth inhibition,[9]; at 100.0 µM,39%
same,growth inhibition,[10]; [17],3%
same,growth inhibition,[10]; [18],52%
same,growth inhibition,[10]; at 50.0 µM,6.9%
same,growth inhibition,[11]; at 1.2 µM,-1%
same,growth inhibition,[11]; at 3.7 µM,-5%
same,growth inhibition,[11]; [17],11%
same,growth inhibition,[11]; at 11.0 µM,-1%
same,growth inhibition,[11]; at 33.0 µM,0%
same,growth inhibition,[11]; [18],51%
same,growth inhibition,[11]; at 50.0 µM,43.8%
same,growth inhibition,[11]; at 100.0 µM,41%
same,growth inhibition,[12]; at 1.2 µM,-1%
same,growth inhibition,[12]; at 3.7 µM,-2%
same,growth inhibition,[12]; at 11.0 µM,-1%
same,growth inhibition,[12]; at 33.0 µM,0%
same,growth inhibition,[12]; at 100.0 µM,68%
same,growth inhibition,[13]; at 1.2 µM,-3%
same,growth inhibition,[13]; at 3.7 µM,-1%
same,growth inhibition,[13]; at 11.0 µM,0%
same,growth inhibition,[13]; at 33.0 µM,-3%
same,growth inhibition,[13]; at 100.0 µM,61%
same,growth inhibition,[14]; at 1.2 µM,-1%
same,growth inhibition,[14]; at 3.7 µM,0%
same,growth inhibition,[14]; at 11.0 µM,0%
same,growth inhibition,[14]; at 33.0 µM,2%
same,growth inhibition,[14]; at 100.0 µM,65%
same,growth inhibition,[15]; [17],-1%
same,growth inhibition,[15]; [18],99% (active)
same,growth inhibition,[15]; at 50.0 µM,92.5% (active)
same,growth inhibition,[16]; at 1.2 µM,0%
same,growth inhibition,[16]; at 3.7 µM,-1%
same,growth inhibition,[16]; at 11.0 µM,-7%
same,growth inhibition,[16]; at 33.0 µM,1%
same,growth inhibition,[16]; at 100.0 µM,92% (active)
CN(Cc1cnc2nc(N)nc(N)c2n1)c1ccc(C(=O)N[C@@H](CCC(=O)O)C(=O)O)cc1,growth inhibition,[1]; at 1.2 µM,-2%
same,growth inhibition,[1]; at 3.7 µM,-1%
same,growth inhibition,[1]; at 11.0 µM,8%
same,growth inhibition,[1]; at 33.0 µM,41%
same,growth inhibition,[1]; at 100.0 µM,85% (active)
same,growth inhibition,[2]; at 1.2 µM,-1%
same,growth inhibition,[2]; at 3.7 µM,-3%
same,growth inhibition,[2]; at 11.0 µM,-3%
same,growth inhibition,[2]; at 33.0 µM,6%
same,growth inhibition,[2]; at 100.0 µM,24%
same,growth inhibition,[3]; at 1.2 µM,-2%
same,growth inhibition,[3]; at 3.7 µM,-4%
same,growth inhibition,[3]; at 11.0 µM,-5%
same,growth inhibition,[3]; at 33.0 µM,1%
same,growth inhibition,[3]; at 100.0 µM,21%
same,growth inhibition,[4]; at 1.2 µM,-1%
same,growth inhibition,[4]; at 3.7 µM,-3%
same,growth inhibition,[4]; at 11.0 µM,-4%
same,growth inhibition,[4]; at 33.0 µM,1%
same,growth inhibition,[4]; at 100.0 µM,28%
same,growth inhibition,[5]; at 1.2 µM,-2%
same,growth inhibition,[5]; at 3.7 µM,1%
same,growth inhibition,[5]; [17],-2%
same,growth inhibition,[5]; at 11.0 µM,6%
same,growth inhibition,[5]; at 33.0 µM,38%
same,growth inhibition,[5]; [18],82% (active)
same,growth inhibition,[5]; at 50.0 µM,88.6% (active)
same,growth inhibition,[5]; at 100.0 µM,85% (active)
same,growth inhibition,[6]; at 1.2 µM,1%
same,growth inhibition,[6]; at 3.7 µM,2%
same,growth inhibition,[6]; [17],14%
same,growth inhibition,[6]; at 11.0 µM,17%
same,growth inhibition,[6]; at 33.0 µM,88% (active)
same,growth inhibition,[6]; [18],94% (active)
same,growth inhibition,[6]; at 50.0 µM,97.9% (active)
same,growth inhibition,[6]; at 100.0 µM,96% (active)
same,growth inhibition,[7]; at 1.2 µM,-1%
same,growth inhibition,[7]; at 3.7 µM,-5%
same,growth inhibition,[7]; at 11.0 µM,-7%
same,growth inhibition,[7]; at 33.0 µM,14%
same,growth inhibition,[7]; at 100.0 µM,72% (active)
same,growth inhibition,[8]; [17],-3%
same,growth inhibition,[8]; [18],64%
same,growth inhibition,[8]; at 50.0 µM,82.5% (active)
same,growth inhibition,[9]; at 1.2 µM,0%
same,growth inhibition,[9]; at 3.7 µM,0%
same,growth inhibition,[9]; at 11.0 µM,-7%
same,growth inhibition,[9]; at 33.0 µM,-16%
same,growth inhibition,[9]; at 100.0 µM,20%
same,growth inhibition,[10]; [17],-1%
same,growth inhibition,[10]; [18],22%
same,growth inhibition,[10]; at 50.0 µM,-6.4%
same,growth inhibition,[11]; at 1.2 µM,2%
same,growth inhibition,[11]; at 3.7 µM,-1%
same,growth inhibition,[11]; [17],-7%
same,growth inhibition,[11]; at 11.0 µM,-7%
same,growth inhibition,[11]; at 33.0 µM,-4%
same,growth inhibition,[11]; [18],63%
same,growth inhibition,[11]; at 50.0 µM,90.5% (active)
same,growth inhibition,[11]; at 100.0 µM,40%
same,growth inhibition,[12]; at 1.2 µM,-3%
same,growth inhibition,[12]; at 3.7 µM,-4%
same,growth inhibition,[12]; at 11.0 µM,-4%
same,growth inhibition,[12]; at 33.0 µM,12%
same,growth inhibition,[12]; at 100.0 µM,47%
same,growth inhibition,[13]; at 1.2 µM,-1%
same,growth inhibition,[13]; at 3.7 µM,-4%
same,growth inhibition,[13]; at 11.0 µM,-5%
same,growth inhibition,[13]; at 33.0 µM,7%
same,growth inhibition,[13]; at 100.0 µM,35%
same,growth inhibition,[14]; at 1.2 µM,-2%
same,growth inhibition,[14]; at 3.7 µM,-3%
same,growth inhibition,[14]; at 11.0 µM,3%
same,growth inhibition,[14]; at 33.0 µM,27%
same,growth inhibition,[14]; at 100.0 µM,63%
same,growth inhibition,[15]; [17],-2%
same,growth inhibition,[15]; [18],58%
same,growth inhibition,[15]; at 50.0 µM,87.8% (active)
same,growth inhibition,[16]; at 1.2 µM,-2%
same,growth inhibition,[16]; at 3.7 µM,0%
same,growth inhibition,[16]; at 11.0 µM,4%
same,growth inhibition,[16]; at 33.0 µM,30%
same,growth inhibition,[16]; at 100.0 µM,80% (active)
